For 42 sequences, binding signal results are on record in article PMC7819943, “Rice protein-binding microarrays: a tool to detect cis-acting elements near promoter regions in rice”.

The full ranking holds about 35,000 sequences; the median of “fluorescence intensity (a.u.)” is about 10,000, and the highest 2% start at about 52,000. This excerpt belongs to a sample that is enriched for the highest values.

The target in this test is T1, OsWOX13 (Oryza sativa, UniProt Q5QMM3 1-267).
T1 sequence: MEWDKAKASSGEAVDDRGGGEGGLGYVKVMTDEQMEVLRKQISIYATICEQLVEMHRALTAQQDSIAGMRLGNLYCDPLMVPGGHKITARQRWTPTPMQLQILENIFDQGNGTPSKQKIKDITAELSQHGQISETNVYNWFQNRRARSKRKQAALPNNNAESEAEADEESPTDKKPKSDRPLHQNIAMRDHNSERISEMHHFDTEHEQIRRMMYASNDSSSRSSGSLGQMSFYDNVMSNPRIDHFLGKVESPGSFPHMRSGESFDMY
Kind of test: protein-binding microarray (RPBM); PBS, 2% BSA, 51.3 ng/ul salmon testes DNA, 50 uM zinc acetate, 200 nM TF, 25 C, 1 h; high values mean tight binding. To be noted: protein: recombinant; tags: N-terminal polyhistidine and DsRed monomer fusion (pET32a); label: CyDye5-dUTP incorporated in the synthesized complementary strand; 3' TTTTT single-stranded linker to array surface; dsDNA, one strand shown. The essentials: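 An Axon 4000B scanner gave the binding signal as per-feature fluorescence intensity in arbitrary units. This followed washing of a custom Agilent array that had been incubated for 1 h at 25 °C with 200 nM protein in PBS, 2% BSA, salmon testes DNA and 50 µM zinc acetate. The proteins were transcription factors fused at the N-terminus to polyhistidine and DsRed, expressed in E. coli BL21-CodonPlus and purified on Ni–NTA.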
“GCCTTAATTGATTAACCGTGTAACATCTTCCTCACGCACCCGGAGTCACCTAGTGCAG”: the binding signal is 65500 fluorescence intensity (a.u.).

As to “GTGCTGTGATTGGCCGCGCGGGATTTCCTGGGCGGGCGGGCGGAGTCACCTAGTGCAG”, the binding signal was 22600 fluorescence intensity (a.u.). For “GATAATTTGGTCATTGCTAAAATATTTGGGAAAAGTTAGCCGGAGTCACCTAGTGCAG” the value was 23700 fluorescence intensity (a.u.); for “ATCGGCATGTTCACCAGCTCTGATTGGTAGTACGATTTTACGGAGTCACCTAGTGCAG”, 5140 fluorescence intensity (a.u.). Then “ATATATATATATATATATATATATATATTATCGCTAATAACGGAGTCACCTAGTGCAG”, with 31200 fluorescence intensity (a.u.); and “TTGTCCATCACAATTGCTAATTAACTAAGACACCCTTCCTCGGAGTCACCTAGTGCAG”, with 21100 fluorescence intensity (a.u.); and “CACTGACGGAGAAATTTACCGGTCAATGGCCGTCGTCGGTCGGAGTCACCTAGTGCAG”, with 18000 fluorescence intensity (a.u.). Regarding “TTTCTTAATTGTATTTCTATATGGACTTGATACCCTTCTTCGGAGTCACCTAGTGCAG”, the binding signal is 18900 fluorescence intensity (a.u.).

“GAAATTGAAGATGATGTGACTGAAAAGTTGTGTATATGACCGGAGTCACCTAGTGCAG”: the binding signal was 17200 fluorescence intensity (a.u.). For “ATTGATTTGATGAAACTAATTTAATATTATAAATATTATTCGGAGTCACCTAGTGCAG” the value was 26000 fluorescence intensity (a.u.); for “GAAATTAATTTTAATAGTGTTTTCATATTATTTCCATGCGCGGAGTCACCTAGTGCAG”, 46500 fluorescence intensity (a.u.). Then “CTGTAATCTTGCTGATTGAATTCTATTTTGATGTGCAGAGCGGAGTCACCTAGTGCAG”, with 44800 fluorescence intensity (a.u.); and “GATGCCATCTAATTTTAAATGATGATGTGGAGAAGAGAGTCGGAGTCACCTAGTGCAG”, with 7100 fluorescence intensity (a.u.); and “AACTAACAGATTATTCTATGTCGGTTTATTATAATCCAACCGGAGTCACCTAGTGCAG”, with 15700 fluorescence intensity (a.u.). For “CAGAAACTGAAATACCAATTGATTCTTCCAATTCCCTGAACGGAGTCACCTAGTGCAG” the value was 6740 fluorescence intensity (a.u.); for “CATGATTGCTCATCTTTGTATTAAAAGAAATAATTTATGTCGGAGTCACCTAGTGCAG”, 53500 fluorescence intensity (a.u.); for “CACATGATTGATATCTCGTCACTGCTCGTAACTTCAGCCTCGGAGTCACCTAGTGCAG”, 62100 fluorescence intensity (a.u.). Regarding “CTTTAATTGGTGCTTGTTAAACCTCTTAGTGCTTGTTAAACGGAGTCACCTAGTGCAG”, the binding signal is 29200 fluorescence intensity (a.u.). As to “ACTGATTGATTTGGAAGGAGAGAAATACTATGTTGGGTTTCGGAGTCACCTAGTGCAG”, the binding signal was 63700 fluorescence intensity (a.u.).

With “TTAATTAATTTCTCTAATGATTCTCAATCTTGTGTTCTTCCGGAGTCACCTAGTGCAG”, the binding signal was 28300 fluorescence intensity (a.u.). For “TTAAGTAATTAAGAGGTGATAGTTAATTTATGCATGCATGCGGAGTCACCTAGTGCAG” the value was 30400 fluorescence intensity (a.u.); for “TAAGTTAATAGATATTTAACGTTTATAATAAGATTTGTTTCGGAGTCACCTAGTGCAG”, 9590 fluorescence intensity (a.u.); for “TTTCAAATCTCAAATTGAAAGTTTTCAAAATTTTCAAATCCGGAGTCACCTAGTGCAG”, 3760 fluorescence intensity (a.u.).

“CATTCATATTGATGTTAATAAATTAATATAGATATATATGCGGAGTCACCTAGTGCAG”: the binding signal was 3590 fluorescence intensity (a.u.).

Turning to “TTATTAATTGATAAAATATAGAAATATTGATTTATTGTTTCGGAGTCACCTAGTGCAG”, the binding signal was 52500 fluorescence intensity (a.u.). As to “ATAAAGTGATTTAATTTTAGTTAAAGTTAAACTACTTTAACGGAGTCACCTAGTGCAG”, the binding signal is 21100 fluorescence intensity (a.u.).

As to “CCAAAATATATTAATTAGCTCAGGTATGTACCCGCCCAATCGGAGTCACCTAGTGCAG”, the binding signal was 10700 fluorescence intensity (a.u.). For “ATCACATAAAATTCCAGGGTTAATTGGATCCATGCTACTGCGGAGTCACCTAGTGCAG” the value was 8150 fluorescence intensity (a.u.).

For the sequence “CATCCAATCAGTTTAGACAAGGTAAAGTCTCATTTTCACACGGAGTCACCTAGTGCAG”, the binding signal was 17800 fluorescence intensity (a.u.). Then “ATGTGGCCGATAATTGCTTTGCATGCTGATGGATGTGGCTCGGAGTCACCTAGTGCAG”, with 4180 fluorescence intensity (a.u.). Turning to “ATATAATTAAATGATTAATTAATTAGTACCGTTTTACTTGCGGAGTCACCTAGTGCAG”, the binding signal is 65500 fluorescence intensity (a.u.). For “ATCGTAATAGAATATGTCACATTCGGTTTTGGCTCAAGTTCGGAGTCACCTAGTGCAG” the value was 5710 fluorescence intensity (a.u.). Then “CATAATTGCTGATATTTTGTCTTTGGAGTTTGATCCATGGCGGAGTCACCTAGTGCAG”, with 44200 fluorescence intensity (a.u.).

Regarding “AATCATGGCGTAATTAGGCTTAAAAGATTCGTCTCGCAATCGGAGTCACCTAGTGCAG”, the binding signal is 3620 fluorescence intensity (a.u.).

For “TTTGGATTGGCCAGAACAAGATATACTTTCGAATCTTTTGCGGAGTCACCTAGTGCAG”, the binding signal is 11300 fluorescence intensity (a.u.). Then “TACTACTAATTATATGCCGATTGAGAGTGTTGTAGCGTCACGGAGTCACCTAGTGCAG”, with 17700 fluorescence intensity (a.u.); and “AATGGAGATTGGATCTGATTGGTTGTTGTTGCTTGAGGATCGGAGTCACCTAGTGCAG”, with 62600 fluorescence intensity (a.u.); and “CAAATAATTATTATACTTTGTCATGTCATATAAACTATATCGGAGTCACCTAGTGCAG”, with 17900 fluorescence intensity (a.u.).

As to “TTTGATTTGGGAAAGATAATATATCTTGCTACTTTGTCTTCGGAGTCACCTAGTGCAG”, the binding signal was 18200 fluorescence intensity (a.u.). Consider “ATTATATATTTAATAAAATTAATTTGGTGTTGTATATTTACGGAGTCACCTAGTGCAG”, for which the binding signal was 8780 fluorescence intensity (a.u.). For “GAGCTCAGCTTGCAGGGAGCTTGGGTGTGTGATCATACACCGGAGTCACCTAGTGCAG” the value was 63900 fluorescence intensity (a.u.); for “ATAAATAGTAATTGACATTAAGAATGGGACCCACACTCTACGGAGTCACCTAGTGCAG”, 53000 fluorescence intensity (a.u.).
